Records with an inconclusive call do not appear. Calls of active or inactive are those of the source. Calls follow the shape of the dose curve; as a rule, active = well fitted inhibition curve with a large enough effect; inconclusive = small, poorly fitted or top-dose-only effect; inactive = no such curve, though single readings can be large or run the other way.
Molecular target: Retinaldehyde dehydrogenase 3 (Homo sapiens) (UniProt P47895)
Assay: qHTS for Inhibitors of the Aldehyde Dehydrogenase Family (ALDH1A3) Primary screen (AID 2061315);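 as to activity change, negative = inhibition: plate controls were DMSO vehicle for no effect and reference inhibitor for full effect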
Settings: ALDH inhibition qHTS; series mostly up to 56 µM; activity change, negative = inhibition: at the top concentration
Potency is read from the fitted curve at half-maximal effect.

SMILES | activity change, negative = inhibition | Potency
COc1cc(/C=C/C(=O)NCCn2c(C(F)(F)F)cc3ccccc32)cc(OC)c1OC | -2.84% (inactive) | 
C/C=C/C=C/C(CC(=O)O)Nc1ccc(C=O)cc1 (stereo not drawn) | -14.4% (inactive) | 
C=C1C(O)C(O)C2(CC3C(C)=CCC4C(C)(C(=O)O)CCCC34C)OC2C1O (stereo not drawn) | -29.6% (inactive) | 
CO[C@@H](Cc1ccc(OCCc2nc(-c3ccccc3)oc2C)c2ccsc12)C(=O)O | -0.0465% (inactive) | 
O=C(O)c1ccc(-n2cccc2/C=C2\SC(=O)N(Cc3ccc(Cl)cc3)C2=O)cc1 |  | inactive
C=CC(=O)N1CC(N2CCN(C(=O)CNc3cc(C4CC4)c(Cl)cc3O)CC2)C1 |  | 2.51 µM (active)
COc1cc(CCc2ccc(OCC=C(C)C)cc2)cc(OC)c1OC | -0.218% (inactive) | 
CCc1c(Cl)c(O)c(Cl)c(O)c1C(=O)O[C@H]1[C@H](O)[C@H](OC)[C@H](OC/C2=C\C=C\C[C@H](O)/C(C)=C\[C@H](CC)[C@@H](O[C@@H]3OC(C)(C)[C@@H](OC(=O)C(C)C)[C@H](O)[C@@H]3O)/C(C)=C/C(C)=C/C[C@@H]([C@@H](C)O)OC2=O)O[C@@H]1C | -5.41% [at 28 µM] (inactive) | 
Nc1nc(OCc2cc(Br)cs2)c2[nH]cnc2n1 | -0.124% (inactive) | 
Cc1c2cc(c(C(=O)O)c1C)OC1OC(C(O)C(O)C1O)C(O)C(O)C1OC(O2)C(O)C(O)C1O (stereo not drawn) | 16.8% [at 28 µM] (inactive) | 

Molecular target: Aldehyde dehydrogenase 1A1 (Homo sapiens) (UniProt P00352)
Assay: qHTS for Inhibitors of the Aldehyde Dehydrogenase Family (ALDH1A1) Confirmatory screens (AID 2061316); also: nearly all actives have a fitted effect of over 65% in size
Settings: ALDH inhibition qHTS; series mostly up to 47.3 µM; activity change, negative = inhibition: at the top concentration

SMILES | Potency
C/C=C/C=C/C(CC(=O)O)Nc1ccc(C=O)cc1 (stereo not drawn) | 2.01 µM (active)
O=C(O)c1ccc(-n2cccc2/C=C2\SC(=O)N(Cc3ccc(Cl)cc3)C2=O)cc1 | 4 µM (active)
C=CC(=O)N1CC(N2CCN(C(=O)CNc3cc(C4CC4)c(Cl)cc3O)CC2)C1 | 22.5 µM (active)

Test system: not listed separately
Assay: BET inhibitor-based combinations targeting novel dependencies in MECOM-rearranged (r) AML: SET-2 cell line (AID 2202231); also: nearly all actives have a fitted effect of over 35% in size;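 as to viability: plate controls were DMSO treated cells for no effect and wells without cells for full effect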
Settings: SET-2 AML cells viability, CellTiter-Glo luminescence, 48 h; viability: stronger effect = lower value, concentration not given here
Method in brief: (§1)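 Each compound was tested at eleven concentrations on cells seeded at 500/well. After two days' incubation, ATP-based luminescence reported viability; responses relative to DMSO and blank wells yielded AUC and cell-line-centred Z-AUC.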

SMILES | viability | Potency
COc1cc2c(cc1OC)CC(=O)N(CCCN(C)C[C@H]1Cc3cc(OC)c(OC)cc31)CC2 | 111% (inactive) | 
COc1c(C)c2c(c(O)c1C/C=C(\C)CCC(=O)O)C(=O)OC2 |  | 1.18 µM (active)
Cc1ccsc1C(=CCCN1CCC[C@@H](C(=O)O)C1)c1sccc1C | 112% (inactive) | 
CC(C)C[C@@H](N)[C@H](O)C(=O)N[C@H](C(=O)N[C@H](C(=O)N[C@@H](CC(=O)O)C(=O)O)C(C)C)C(C)C | 110% (inactive) | 
CC(C)C[C@H](CC(=O)O)C(=O)N[C@@H](Cc1c[nH]c2ccccc12)C(=O)N[C@@H](C)c1ccccc1 | 104% (inactive) | 
CC(=O)OC[C@@H]1O[C@@H](n2ccc(=O)[nH]c2=O)[C@H](OC(C)=O)[C@H]1OC(C)=O | 108% (inactive) | 
C[C@H](NC(=O)Cc1cc(F)cc(F)c1)C(=O)N[C@H](C(=O)OC(C)(C)C)c1ccccc1 | 118% (inactive) | 
CCc1cc(-c2n[nH]c(C)c2-c2ccc3c(c2)OCCO3)c(O)cc1O |  | 14.8 µM (active)
CCOc1ccccc1N=Nc1c(C)[nH]n(-c2nc(-c3ccccc3)cs2)c1=O | 118% (inactive) | 
O=C(O)C1=CC(O)C(O)[C@H](O)C1 (stereo partly drawn) | 115% (inactive) | 
CCCCC(CC)COC(=O)C(C#N)=C(c1ccccc1)c1ccccc1 (stereo not drawn) | 108% (inactive) | 
CC1(C)O[C@@H]2C[C@H]3[C@@H]4CCC5=CC(=O)C=C[C@]5(C)[C@@]4(F)[C@@H](O)C[C@]3(C)[C@]2(C(=O)CO)O1 | 115% (inactive) | 
OC(c1cc(C(F)(F)F)nc2c(C(F)(F)F)cccc12)C1CCCCN1 (stereo not drawn) |  | 26.3 µM (active)
COc1ccc2cccc(CCNC(C)=O)c2c1 | 116% (inactive) | 
Cc1cnc(C(=O)O)c[n+]1[O-] | 122% (inactive) | 
Nc1cc(C(Cl)=C(Cl)Cl)c(S(N)(=O)=O)cc1S(N)(=O)=O | 111% (inactive) | 
CC(COc1ccccc1)N(CCCl)Cc1ccccc1 (stereo not drawn) | 99.7% (inactive) | 
Nc1ccc(S(N)(=O)=O)cc1 | 93.8% (inactive) | 
CC(=O)SCC(Cc1ccccc1)C(=O)NCC(=O)OCc1ccccc1 (stereo not drawn) | 105% (inactive) | 
Cc1nnc(NS(=O)(=O)c2ccc(N)cc2)s1 | 113% (inactive) | 

Test system: not listed separately
Assay: BET inhibitor-based combinations targeting novel dependencies in MECOM-rearranged (r) AML: OCI-AML3 cell line (AID 2202232); also: nearly all actives have a fitted effect of over 35% in size;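 as to viability (% of control): plate controls were DMSO vehicle wells for no effect and wells without cells for full effect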
Settings: CellTiter-Glo luminescence, 48 h; Potency: OCI-AML3 viability; series mostly up to 46 µM; viability (% of control): at the top concentration
Method in brief: as §1

SMILES | Potency | viability (% of control)
Oc1ccc(C2CCN(c3ccnc4ccccc34)CC2)cc1O | 13.2 µM (active) | 
COc1cc2c(cc1OC)CC(=O)N(CCCN(C)C[C@H]1Cc3cc(OC)c(OC)cc31)CC2 |  | 115% (inactive)
COc1c(C)c2c(c(O)c1C/C=C(\C)CCC(=O)O)C(=O)OC2 | 1.32 µM (active) | 
Cc1ccsc1C(=CCCN1CCC[C@@H](C(=O)O)C1)c1sccc1C | 0.468 µM (active) | 
CC(C)C[C@@H](N)[C@H](O)C(=O)N[C@H](C(=O)N[C@H](C(=O)N[C@@H](CC(=O)O)C(=O)O)C(C)C)C(C)C |  | 99.8% (inactive)
COc1cc2c(cc1Cc1cccc(Cl)c1F)c(=O)c(C(=O)O)cn2[C@H](CO)C(C)C | 16.6 µM (active) | 
CC(=O)OC[C@@H]1O[C@@H](n2ccc(=O)[nH]c2=O)[C@H](OC(C)=O)[C@H]1OC(C)=O |  | 92.3% (inactive)
C[C@H](NC(=O)Cc1cc(F)cc(F)c1)C(=O)N[C@H](C(=O)OC(C)(C)C)c1ccccc1 |  | 102% (inactive)
CCc1cc(-c2n[nH]c(C)c2-c2ccc3c(c2)OCCO3)c(O)cc1O | 18.6 µM (active) | 
O=C(O)C1=CC(O)C(O)[C@H](O)C1 (stereo partly drawn) |  | 121% (inactive)
CCCCC(CC)COC(=O)C(C#N)=C(c1ccccc1)c1ccccc1 (stereo not drawn) |  | 107% (inactive)
CC1(C)O[C@@H]2C[C@H]3[C@@H]4CCC5=CC(=O)C=C[C@]5(C)[C@@]4(F)[C@@H](O)C[C@]3(C)[C@]2(C(=O)CO)O1 |  | 128% (inactive)
COc1cc(S(C)(=O)=O)ccc1Nc1nc2ccc(-c3ccc(NC(=O)[C@H](C)c4ccc(F)cc4)cc3)cn2n1 | 0.934 µM (active) | 
OC(c1cc(C(F)(F)F)nc2c(C(F)(F)F)cccc12)C1CCCCN1 (stereo not drawn) | 18.6 µM (active) | 
COc1ccc2cccc(CCNC(C)=O)c2c1 |  | 99.2% (inactive)
Cc1cnc(C(=O)O)c[n+]1[O-] |  | 108% (inactive)
Nc1cc(C(Cl)=C(Cl)Cl)c(S(N)(=O)=O)cc1S(N)(=O)=O |  | 130% (inactive)
Nc1ccc(S(N)(=O)=O)cc1 |  | 96% (inactive)
CC(=O)SCC(Cc1ccccc1)C(=O)NCC(=O)OCc1ccccc1 (stereo not drawn) |  | 108% (inactive)
CNNCc1ccc(C(=O)NC(C)C)cc1 |  | 117% (inactive)

Source: PubChem BioAssay (NCATS)
